Assay [1] in a line: reducers of endogenous Her2 protein level, primary screen, SKBR3 breast tumor cells, AlphaScreen, ATP viability (AID 461;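 active = Her2 level under about 52% in both replicate screens, with viability over 70% of control, limit read from the data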;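 for Her2 level: lower value means less Her2 protein in the cells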;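 for viability: percent of carrier control wells set as 100% viability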). Conditions: 18-24 h, measured here: SKBR3 viability, ATP luminescence, at 10 µM.
The target in assay [2] is Receptor tyrosine-protein kinase erbB-2 (Homo sapiens) (UniProt P04626). The description is as above. Conditions: 18-24 h, at 10 µM, stronger effect = lower value.
A short description of assay [3]: SK-BR-3 cell growth inhibitors, pilot screen, 24 h, human (AID 572;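 active = viability at or below 10% of carrier control in both of two separate runs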;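 note: compound exposure lasted between 18 and 24 h rather than exactly 24 h; 100% = carrier-treated control wells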). Conditions: SK-BR-3 viability, CellTiter-Glo luminescence, at 10 µM, stronger effect = lower value.
Assay [4] is described as follows: HUVEC growth inhibition – cell-based, human, primary screen (AID 575;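 active = viability at or below 30% in both replicate assays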;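 note: 100% = median of untreated cell wells with 0.1% DMSO on each plate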). Conditions: HUVEC proliferation, CellTiter-Glo luminescence, 72 h; at 10 µM; stronger effect = lower value.
Assay [5] is described as follows: growth inhibitors of H69AR lung tumor, primary screen, human, duplicate replicates (AID 580;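 active = viability at or under a set limit in both replicates, limit being median viability minus 3 SD, cut at about 48% in these data, passing the limit was not always enough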;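 note: 100% = mean luminescence of untreated wells and 0% = no signal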). Conditions: H69AR lung tumor cells viability, ATP luminescence, 72 h; at 10 µM; stronger effect = lower value.
The nature of assay [6]: reversal of MRP1-mediated doxorubicin resistance, pilot screen, H69AR cells, doxorubicin co-treatment (AID 601;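 active = viability loss from added drug above about 55%, and viability with drug at most 40%, in both replicates, limit read from the data, passing the limit was not always enough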). Conditions: CellTiter-Glo, 72 h, at 10 µM; for differential viability (reversal): stronger effect = higher value.
Assay [7] is described as follows: 384-well plate pilot, post-Golgi transport modulator project, inhibition of yeast transport mutant growth (AID 636; in the data active = inhibition above about 31%). Conditions: absorbance 615 nm, about 18 h, stronger effect = higher value.
A short description of assay [8]: growth suppression of yeast trafficking mutant, preliminary HTS, modulators of trafficking downstream of Golgi apparatus project, 1536-format plate, OD 615 nm (AID 637). Conditions: yeast transport mutant growth, absorbance 615 nm, 18 h; stronger effect = higher value.
A short description of assay [9]: OD615 S. cerevisiae growth inhibition, permissive medium, pilot counter-assay, permissive growth control for S. cerevisiae lifespan shortening project (AID 705;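 active = growth inhibition above 25% in both replicates, a cutoff set 3 SD above the mean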). Conditions: OD615, 24 h, at 10 µM, stronger effect = higher value.
Assay [10] is described as follows: Restrictive medium S. cerevisiae growth inhibition, OD615, pilot screen of yeast lifespan reduction project, restrictive growth control (AID 706;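 active = growth inhibition above a set limit, 3 SD over mean compound inhibition, in both replicates, cut at about 43% in these data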;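 note: modified DeaD lifespan yeast strain shifted to restrictive glucose medium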). Conditions: OD615, 48 h, at 10 µM, stronger effect = higher value.
A short description of assay [11]: viability gain of MRP-1-high H69AR cells under doxorubicin, pilot screen, MRP-1 activator project, CellTiter-Glo, duplicate (AID 807;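 active = viability increase at or above a cutoff of the median across tested compounds plus 3 SD, cut at about 8.5% in these data, passing the limit was not always enough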;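 note: compound pretreatment 18-22 h then 72 h combined with doxorubicin; 0% = doxorubicin alone and 100% = vehicle without doxorubicin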). Conditions: H69AR viability with doxorubicin, CellTiter-Glo luminescence; at 10 µM; stronger effect = higher value.
A short description of assay [12]: growth suppression of beta-catenin knockout HCT116, pilot screen, human colon tumor cells (AID 823;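 active = cell viability at or below a set limit in both duplicate runs, the limit being the all-compound median minus 4 SD, cut at about 23% in these data, passing the limit was not always enough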;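 note: 0% = wells killed by 20 µM Hyamine and 100% = untreated DMSO cell wells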). Conditions: CellTiter-Glo, 60 h, at 10 µM, stronger effect = lower value.
The nature of assay [13]: growth suppression of PTEN-deleted HCT116, pilot screen, cell-based, HCT116 clonal line, CellTiter-Glo (AID 824;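 active = viability at or below 27.92% in each of two runs, the all-compound median minus 4 SD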;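 note: 0% = 20 µM Hyamine control and 100% = vehicle cell control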). Conditions: 60 h, at 10 µM, stronger effect = lower value.
Assay [14] in a line: inhibitors of the yeast RAM network, pilot screen, dse1pr::URA3 reporter, 5-FOA selection (AID 869;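 active = inhibition over a set limit, the all-compound mean plus 3 SD, in both replicate runs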;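 note: 0% = DMSO wells with no growth and 100% = 10 µM 1-NA-PP1 with full growth; RAM network block rescues cells from 5-FOA so hits raise OD615 growth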). Conditions: S. cerevisiae dse1pr::URA3 5-FOA growth, OD615, 2 d; at 10 µM; stronger effect = higher value; strain carries analog-sensitive mutant Cbk1 kinase.
Assay [15] in a line: RAM signaling pathway blockade in yeast – S. cerevisiae, Pdr1DBD-CYC8 efflux-inhibited sensitized strain, primary screen (AID 1298;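 active = RAM network inhibition above 8.4% in each of two replicates, 3 SD over the compound average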;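 note: 0% = DMSO untreated cells without growth and 100% = 10 µM 1-NA-PP1 full growth; higher means more yeast growth rescued from 5-FOA killing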). Conditions: S. cerevisiae cbk1-as DSE1-URA3 strain, 5-FOA growth OD615, 2 d; at 50 µM; stronger effect = higher value.
[16] abbreviates: H69AR cells + 2 uM doxorubicin, measured here: viability with 2 uM doxorubicin, stronger effect = lower value.
Where [17] appears, read: H69AR cells, compound alone cytotoxicity.

Records with an inconclusive call do not appear. Calls of active or inactive are those of the source. Cut-off read from the data, not from the text of the source, unless noted: active = inhibition above about 30%; inactive = the rest.

Chain of Receptor tyrosine-protein kinase erbB-2 (Homo sapiens) (P04626 whole entry, looked up): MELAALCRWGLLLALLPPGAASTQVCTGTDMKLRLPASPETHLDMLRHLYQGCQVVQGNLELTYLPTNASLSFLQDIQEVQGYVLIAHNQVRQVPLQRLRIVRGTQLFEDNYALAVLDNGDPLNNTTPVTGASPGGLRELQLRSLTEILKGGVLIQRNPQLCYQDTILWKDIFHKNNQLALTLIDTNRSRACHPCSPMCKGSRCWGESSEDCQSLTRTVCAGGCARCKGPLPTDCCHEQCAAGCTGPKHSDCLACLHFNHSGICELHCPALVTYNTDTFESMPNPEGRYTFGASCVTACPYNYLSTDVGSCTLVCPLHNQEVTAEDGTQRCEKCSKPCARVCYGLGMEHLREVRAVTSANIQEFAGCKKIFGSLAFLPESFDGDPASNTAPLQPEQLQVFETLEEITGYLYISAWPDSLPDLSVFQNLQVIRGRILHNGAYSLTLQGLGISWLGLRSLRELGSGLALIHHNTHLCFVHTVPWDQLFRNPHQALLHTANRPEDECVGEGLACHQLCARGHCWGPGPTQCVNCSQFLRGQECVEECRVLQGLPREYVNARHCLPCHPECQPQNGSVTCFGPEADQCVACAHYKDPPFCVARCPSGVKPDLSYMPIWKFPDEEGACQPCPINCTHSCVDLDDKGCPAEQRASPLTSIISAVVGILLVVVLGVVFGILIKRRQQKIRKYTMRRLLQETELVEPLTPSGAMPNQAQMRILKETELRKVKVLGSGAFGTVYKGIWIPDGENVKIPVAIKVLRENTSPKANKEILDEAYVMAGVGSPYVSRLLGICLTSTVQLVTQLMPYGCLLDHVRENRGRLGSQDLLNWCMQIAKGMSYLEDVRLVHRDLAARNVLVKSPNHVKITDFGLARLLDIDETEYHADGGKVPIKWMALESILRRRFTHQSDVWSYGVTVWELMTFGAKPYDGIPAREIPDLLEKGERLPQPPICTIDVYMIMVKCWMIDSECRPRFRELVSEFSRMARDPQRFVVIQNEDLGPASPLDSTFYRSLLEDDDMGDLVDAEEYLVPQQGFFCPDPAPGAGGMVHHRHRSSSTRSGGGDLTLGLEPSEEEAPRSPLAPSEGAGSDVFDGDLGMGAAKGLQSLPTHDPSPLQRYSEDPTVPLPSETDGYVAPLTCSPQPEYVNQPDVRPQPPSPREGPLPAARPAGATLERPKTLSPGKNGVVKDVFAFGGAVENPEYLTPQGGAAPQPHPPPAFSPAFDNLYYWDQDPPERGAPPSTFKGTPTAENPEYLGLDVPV

In the case of `Cn1cccc1Cc1nnc(SCC(=O)NCc2ccc(F)cc2)n1-c1ccc(F)cc1`, the viability in assay [1] is 94.5%; in assay [3] it was 94.5% (inactive); in [4] it was 80.9% (inactive); in assay [5], 89% (inactive); in assay [6] (setting [16]), 93%; in [6] (setting [17]), 89%. Besides, the values for the viability in [12] and in assay [13] were 97.6% (inactive) and 93.4% (inactive), respectively. Also, the Her2 level in assay [2] was 108% (inactive). The differential viability (reversal) in [6] (H69AR cells + 2 uM doxorubicin) was -4% (inactive). For the same compound, the inhibition is -1.07% (inactive) in assay [7], 13.3% (inactive) in assay [8] and 2.13% (inactive) in assay [14]. For the same compound, the growth inhibition in [9] is -3.33% (inactive); in assay [10] it was 8.56% (inactive). Also, the viability increase in assay [11] was -0.43% (inactive). The RAM network inhibition in assay [15] was 6.3% (inactive).

Turning to `CC1=C(C(=O)Nc2ccccc2)C(c2ccccn2)n2nc(CCCO)nc2N1` (stereo not drawn), the viability in assay [1] was 94.5%; in assay [3], 94.5% (inactive); in [4] it was 101% (inactive); in assay [5], 95.6% (inactive); in assay [6] (setting [16]) it was 94.1%; in assay [6] (setting [17]), 95.6%. Also, the viability in [12] is 96.3% (inactive); in assay [13], 92.9% (inactive). Also, the Her2 level in assay [2] was 105% (inactive). In addition, the differential viability (reversal) in assay [6] (H69AR cells + 2 uM doxorubicin) was 1.47% (inactive). The results for the inhibition in assay [7], in assay [8] and in [14] were -5.73% (inactive), -3.33% (inactive) and 1.56% (inactive), respectively. The growth inhibition in assay [9] is -14.1% (inactive); in [10] it was -8.68% (inactive). Moreover, the viability increase in [11] is -0.39% (inactive). Moreover, the RAM network inhibition in assay [15] is 5.48% (inactive).

Take `CC(=O)Nc1cccc(NC(=O)c2ccco2)c1`: the viability in [1] was 94%; in [3] it was 94% (inactive); in assay [4] it was 108% (inactive); in assay [5], 91.5% (inactive); in assay [6] (setting [16]), 91.6%; in assay [6] (setting [17]) it was 91.5%. In addition, the results for the viability in assay [12] and in assay [13] were 99.6% (inactive) and 98.1% (inactive), respectively. Moreover, in assay [2], the Her2 level is 94% (inactive). Also, in assay [6] (H69AR cells + 2 uM doxorubicin), the differential viability (reversal) is -0.085% (inactive). Also, the values for the inhibition in assay [7], in [8] and in [14] were -2.21% (inactive), -11.7% (inactive) and 1.83% (inactive), respectively. In addition, the growth inhibition in assay [9] is -5.76% (inactive); in [10], -3.89% (inactive). In addition, the viability increase in [11] is -4.18% (inactive). Besides, the RAM network inhibition in assay [15] is 0.76% (inactive).

Consider `COc1ccc(-c2nc3c(c(SCC(=O)N4CCOCC4)n2)COC(C)(C)C3)cc1`, for which the viability was 111% in assay [1]; 111% (inactive) in [3]; 85.5% (inactive) in [4]; 89.2% (inactive) in assay [5]; 92.1% in assay [6] (setting [16]); 89.2% in assay [6] (setting [17]). The viability was 101% (inactive) in [12] and 103% (inactive) in [13]. In assay [2], the Her2 level is 113% (inactive). Besides, in [6] (H69AR cells + 2 uM doxorubicin), the differential viability (reversal) was -2.95% (inactive). The inhibition was -2% (inactive) in assay [7], 13.8% (inactive) in assay [8] and 0.94% (inactive) in assay [14]. In addition, the values for the growth inhibition in assay [9] and in assay [10] were 2.8% (inactive) and -4.27% (inactive), respectively. Also, in assay [11], the viability increase is -1.69% (inactive). Further, in assay [15], the RAM network inhibition was 2.02% (inactive).

For the compound `COc1ccc(N(CC(=O)Nc2ccc3c(c2)OCCO3)S(=O)(=O)c2cccnc2)cc1`, the viability is 91% in assay [1]; 91% (inactive) in [3]; 104% (inactive) in assay [4]; 92.5% (inactive) in assay [5]; 87.5% in assay [6] (setting [16]); 92.5% in [6] (setting [17]). For the same compound, the viability was 102% (inactive) in [12] and 99.7% (inactive) in assay [13]. In addition, in assay [2], the Her2 level was 108% (inactive). The differential viability (reversal) in assay [6] (H69AR cells + 2 uM doxorubicin) is 4.99% (inactive). Further, the inhibition in assay [7] is -5.13% (inactive); in [8] it was -3.83% (inactive); in assay [14], 1.63% (inactive). The results for the growth inhibition in assay [9] and in [10] were -10.3% (inactive) and 0.75% (inactive), respectively. Besides, the viability increase in [11] is -2.05% (inactive). Further, the RAM network inhibition in assay [15] is 4.76% (inactive).

Consider `O=C(CSc1nnc(Cn2c(=O)sc3ccccc32)n1-c1ccccc1)Nc1nccs1`, for which the viability is 97% in assay [1]; 97% (inactive) in assay [3]; 66.9% (inactive) in [4]; 84.2% (inactive) in assay [5]; 84% in assay [6] (setting [16]); 84.2% in [6] (setting [17]). Also, the viability in [12] is 89.5% (inactive); in assay [13] it was 90% (inactive). Further, in assay [2], the Her2 level is 106% (inactive). The differential viability (reversal) in assay [6] (H69AR cells + 2 uM doxorubicin) was 0.24% (inactive). Besides, the figures for the inhibition in [7], in [8] and in assay [14] were -5.73% (inactive), -4.43% (inactive) and 2.44% (inactive), respectively. Moreover, the values for the growth inhibition in [9] and in assay [10] were 11.2% (inactive) and 27.2% (inactive), respectively. Besides, the viability increase in assay [11] is -3.44% (inactive). For the same compound, the RAM network inhibition in [15] was 2.05% (inactive).

Turning to `Cc1c(NC(=O)C2CCCCN2S(=O)(=O)c2ccc(Cl)cc2)c(=O)n(-c2ccccc2)n1C` (stereo not drawn), the viability in assay [1] is 112%; in assay [3], 112% (inactive); in [4], 90.1% (inactive); in assay [5] it was 91.3% (inactive); in assay [6] (setting [16]), 98.2%; in assay [6] (setting [17]), 91.3%. Moreover, the viability in assay [12] is 96.9% (inactive); in [13], 103% (inactive). Also, in assay [2], the Her2 level is 120% (inactive). For the same compound, the differential viability (reversal) in assay [6] (H69AR cells + 2 uM doxorubicin) was -6.92% (inactive). In addition, the inhibition in [7] was -3.47% (inactive); in assay [8] it was -1% (inactive); in [14] it was 0.76% (inactive). For the same compound, the growth inhibition in assay [9] was -2.56% (inactive); in [10], -1.4% (inactive). Further, the viability increase in assay [11] is -1.13% (inactive). Moreover, in [15], the RAM network inhibition was -0.87% (inactive).

`CCn1c(SCC(=O)Nc2ccc(Cl)cc2)nnc1C1CC1`: the viability is 92.5% in assay [1]; 92.5% (inactive) in assay [3]; 84.2% (inactive) in [4]; 74.7% (inactive) in [5]; 63.7% in assay [6] (setting [16]); 74.7% in [6] (setting [17]). Moreover, the viability in assay [12] was 102% (inactive); in [13], 97.8% (inactive). Also, in assay [2], the Her2 level was 95.5% (inactive). In addition, the differential viability (reversal) in assay [6] (H69AR cells + 2 uM doxorubicin) is 11.1% (inactive). For the same compound, the inhibition in [7] is -2.27% (inactive); in [8], 1.67% (inactive); in assay [14], 0.85% (inactive). The growth inhibition in [9] was 5.96% (inactive); in assay [10], 1.14% (inactive). For the same compound, in assay [11], the viability increase is -4.1% (inactive). For the same compound, the RAM network inhibition in [15] was 3.74% (inactive).

Regarding `CC1=C(C(=O)Nc2cccnc2)C(c2ccc(C(C)C)cc2)n2ncnc2N1` (stereo not drawn), the viability is 89.5% in assay [1]; 89.5% (inactive) in assay [3]; 103% (inactive) in assay [4]; 97.8% (inactive) in assay [5]; 71.1% in assay [6] (setting [16]); 97.8% in assay [6] (setting [17]). The viability in [12] is 96.6% (inactive); in assay [13], 102% (inactive). The Her2 level in assay [2] was 105% (inactive). Besides, the differential viability (reversal) in [6] (H69AR cells + 2 uM doxorubicin) was 26.7% (inactive). The inhibition was -2.13% (inactive) in assay [7], -2.83% (inactive) in [8] and 0.44% (inactive) in assay [14]. Further, the growth inhibition in assay [9] was -9.26% (inactive); in [10] it was -12.1% (inactive). Further, the viability increase in assay [11] was -3.03% (inactive). The RAM network inhibition in assay [15] was 1.4% (inactive).
